Assay outcomes: PubChem BioAssay, several laboratories
Rows were chosen to be rich in hits. Some 32% of all compounds tested hit in one or more screens of this group.
CYP2C9 act = activators of human CYP2C9 | activation factor at 5 µM | recombinant CYP2C9, luciferin-H conversion, luminescence; active compounds read high; factor 1 = untreated enzyme, 0 = blocked | P11712 | 96,000 compounds, 1.4% hits;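 active = activation factor of 2 or more for CYP2C9 at a 5 µM dose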;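 note: 0 = sulfaphenazole-blocked wells and 1 = vehicle-only wells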
CYP2C19 inh = inhibitors of human CYP2C19 | P33261 | CYP2C19 Supersomes, luciferin-H EGE luminescence, 30 min | inhibition, % at 5 µM | 96,000 compounds, 21% hits | AID 778;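 active = CYP2C19 inhibition above a set limit at 5 µM in the primary screen, cut at about 50% in these data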;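 note: plate controls were negative control wells for no effect and 2.5 mM tranylcypromine positive control for full effect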
Target sequence (P33261 whole entry, looked up): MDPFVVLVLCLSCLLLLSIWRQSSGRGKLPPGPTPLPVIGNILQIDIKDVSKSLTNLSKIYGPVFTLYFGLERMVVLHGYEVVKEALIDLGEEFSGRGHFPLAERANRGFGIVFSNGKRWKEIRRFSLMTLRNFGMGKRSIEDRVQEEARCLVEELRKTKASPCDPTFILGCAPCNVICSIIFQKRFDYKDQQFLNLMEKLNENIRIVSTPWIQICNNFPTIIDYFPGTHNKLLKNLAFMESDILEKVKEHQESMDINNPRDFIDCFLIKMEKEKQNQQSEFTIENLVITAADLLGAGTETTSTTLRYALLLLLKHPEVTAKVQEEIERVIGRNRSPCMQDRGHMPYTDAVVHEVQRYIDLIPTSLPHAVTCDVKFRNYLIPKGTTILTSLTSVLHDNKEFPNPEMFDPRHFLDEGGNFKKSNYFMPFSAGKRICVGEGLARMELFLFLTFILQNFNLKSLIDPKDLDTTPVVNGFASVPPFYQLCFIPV
CYP2C9 inhib = blocks human cytochrome P450 2C9. AID 777. P11712. inhibition, % at 5 µM. 96,000 compounds, 20% hits. CYP2C9 Supersomes, luciferin-H conversion, luminescence;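 active = blocking of liver enzyme CYP2C9 beyond about 50% at 5 µM, limit read from the data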
PostGolgi ctrl = growth of the yeast control strain, post-Golgi counter-screen; efflux-deficient yeast background strain, growth absorbance A615, 16 h; inhibition, % at 10 µM; 98,000 compounds, 5% hits
CYP2C19 act = activators of human cytochrome P450 2C19; AID 1025; recombinant CYP2C19, luciferin-H EGE luminescence; active compounds read high; 0 = fully inhibited enzyme, 1 = untreated enzyme; 96,000 tested, under 10 active; activation factor at 5 µM;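 active = activation factor of at least 2 at 5 µM in the primary screen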;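 note: 0 = wells with 2.5 mM tranylcypromine and 1 = vehicle-only wells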
PostGolgi yeast = growth inhibition of a yeast mutant, post-Golgi transport screen; post-Golgi transport phenotypic cell assay; AID 739; inhibition, % at 10 µM; 98,000 compounds, 0.9% hits;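 note: yeast cells grown in 1536-well plates; yeast grown about 18 h at 30C before absorbance read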
Active calls of the source: *; . = no result shown. Cut-off read from the data, not from the text of the source, unless noted: active = inhibition above about 30%; inactive = the rest.

SMILES	CYP2C9 act	CYP2C19 inh	CYP2C9 inhib	PostGolgi ctrl	CYP2C19 act	PostGolgi yeast
Cc1nc(SCC(=O)Nc2cccc(Cl)c2)n[nH]1	0.8	64*	23	44*	0.4	-4
CC(Oc1ccc(Cl)cc1Cl)C(=O)NCCCn1ccnc1 (stereo unspecified)	0	100*	99*	3	0	-1
O=C(Nc1cccc(S(=O)(=O)C(F)F)c1)c1ccc(Cl)c(S(=O)(=O)N2CCOCC2)c1	1	-12	-2	21	1.1	-12
CC(C)(C)C1CCC2(CC1)Nc1cccc3cccc(c13)N2	0.2	96*	80*	24	0	-3
CCN(CC)c1ccc(NC(=O)C2CCCN(S(=O)(=O)c3cnc[nH]3)C2)c(C)c1 (stereo unspecified)	0.8	4	22	15	1	-8
O=S(=O)(Nc1ccc(Cl)c(C(F)(F)F)c1)c1cnc[nH]1	0	96*	99*	4	0	-1
COCCn1c(SCc2nc(N)nc(Nc3ccccc3C)n2)nc2ccccc2c1=O	0.3	50	71*	8	0.5	4
COc1ccc(C(=O)N2CCC(C(=O)NCc3ccccn3)CC2)cc1	1.2	-12	-16	1	1.1	-3
Cc1cc(C)c2c(c1)/C(=N/NC(=S)Nc1ccc(F)cc1)CCC2	1.3	-9	-27	21	1.1	8
CCOc1ccc(-c2nnc(-c3snc(-c4ccc(F)cc4)c3N=CN(C)C)o2)cc1	1.1	-6	-8	10	1.1	-6
CCN(CC)C(=O)CSc1nnc(COc2ccccc2)n1CC	0.9	28	14	-6	0.7	-5
Cc1ccc(CNC(=O)c2c(C)cc(=O)oc2C)cc1	0.5	5	51*	15	1	-1
CCOc1ccc(Cl)cc1CSc1n[nH]c(CC)n1	0.3	94*	72*	34*	0.1	-9
Cc1cc(O)c(C(C)C)cc1NS(=O)(=O)c1ccccc1	0.6	86*	42	5	0.1	1
CCn1nc(C(=O)N[C@@H](CCSC)c2nc3ccccc3[nH]2)c2ccccc2c1=O	0	64*	96*	6	0.4	-3
Cc1cccc(-c2noc(CN(C(C)C)S(=O)(=O)c3ccc(F)cc3)n2)c1	1.1	27	-14	11	0.7	-6
CCn1c(=O)cc(OCC(=O)NC(C)c2ccc3c(c2)OCCO3)c2ccccc21 (stereo unspecified)	0.8	10	16	-6	0.9	9
CC(=O)Nc1ccc(C(=O)Nc2ccc3c(c2)OCO3)cc1	0.8	24	18	-12	0.8	-9
CC(Oc1ccc(Cl)cc1Cl)C(=O)NCc1ccncc1 (stereo unspecified)	0	100*	98*	0	0	13
CC(C)(C)C(=O)Nc1ccnc(-c2cccnc2)n1	0.4	83*	59*	2	0.2	18
CCCSc1nnc(CSc2nc3ccccc3s2)n1-c1ccccc1	0.3	55*	70*	19	0.4	0
COc1cc(-c2nnc(SCC(=O)c3ccccc3)o2)cc(OC)c1OC	0.9	37	11	-6	0.6	5
Cc1cc(NC(=O)COC(=O)C2CCN(S(=O)(=O)c3cccc(Cl)c3Cl)CC2)no1	0.9	14	15	28	0.9	-1
Cc1ccccc1NC(=O)CNc1ccccc1C(=O)NCc1ccco1	0.8	68*	24	10	0.3	12
O=C(Cc1c[nH]c2ccccc12)NCc1ccc2c(c1)OCO2	0.5	94*	53*	1	0.1	8
SMILES	CYP2C9 act	CYP2C19 inh	CYP2C9 inhib	PostGolgi ctrl	CYP2C19 act	PostGolgi yeast
Cc1nn(-c2ccccc2)c(Cl)c1C(=O)Nc1c(C)n(C)n(-c2ccccc2)c1=O	0.9	-3	8	3	1	17
COc1cc(CNc2nc(C)c([N+](=O)[O-])c(C)c2C#N)cc(OC)c1	1.1	7	-6	18	0.9	12
COc1ccc([N+](=O)[O-])cc1COc1cc(C)cc2oc(=O)cc(-c3ccccc3)c12	0.1	75*	92*	26	0.3	-1
COC(=O)[C@H](CCSC)NC(=O)Nc1ccc(C(C)=O)cc1	1.1	-4	-12	-3	1	4
O=S(=O)(NCCSc1ccccc1)c1ccc2c(c1)OCCO2	1	87*	2	13	0.1	8
CC(C)CCNC(=O)COc1ccc2c(c1)C(=O)CC(C)(C)O2	0.2	74*	80*	5	0.3	0
CCn1c(SCC(=O)Nc2nc(-c3ccc(C)cc3)cs2)nnc1-c1ccccc1O	0.3	57*	72*	76*	0.4	69*
CC1CCN(C(=O)C2CCN(S(=O)(=O)c3cccc4nonc34)CC2)CC1	0.9	43	7	31*	0.6	8
CCCn1c(SCC(=O)NCCc2ccccc2)nnc1-c1ccccn1	0.4	56*	56*	10	0.4	-3
CN(C)C(=O)c1cn(-c2ccccc2)nc1-c1cccs1	1.1	-10	-11	3	1.1	-8
Cc1ccc(C)c(NS(=O)(=O)c2cc(C(=O)Nc3ccccc3-c3ccccc3)ccc2Cl)c1	0.3	79*	70*	13	0.2	-4
Cn1c(NCc2ccco2)nc2ccccc21	1.1	17	-14	11	0.8	-2
O=C(Cc1ccc(-n2cnnn2)cc1)NC12CC3CC(CC(C3)C1)C2	0.8	5	25	7	0.9	6
Fc1ccc(NCc2cccnc2)cc1F	0.8	39	17	-1	0.6	9
O=C1c2ccccc2C(=O)N1CCc1nc2ccccc2c(=O)n1CCCn1ccnc1	0.2	50	80*	-4	0.5	-5
O=C(CN1CCOCC1)Nc1ccc(S(=O)(=O)N2CCCCCC2)cc1	1	7	1	1	0.9	-4
CC(C)C(=O)Nc1ccc(NC(=S)NC(=O)c2ccc([N+](=O)[O-])cc2)cc1	0.7	8	32	-5	0.9	4
CCOC(=O)Cn1c(C)c(C#N)c2ccccc21	0.5	57*	50*	-2	0.4	-7
C/C(=N\NC(=O)c1csc(C)c1C)c1ccc(Cl)s1	1.1	4	-10	14	1	-7
Cc1cc2c(cc1C)N(C(=O)CSC1=NCCS1)C(C)(C)c1ssc(=S)c1-2	0.3	78*	70*	26	0.2	-8
Cc1ccc(C(=O)CSc2nnc(-c3ccc4[nH]c(C)c(C)c4c3)o2)cc1C	0.3	48	71*	5	0.5	-3
COc1cccc(C(=O)SC2=NCCS2)c1	1	24	1	17	0.8	-10
CC(=O)N1c2ccccc2NC(=O)C1(C)C	1.1	1	-7	1	1	0
O=C(NCc1ccco1)c1ccccc1-c1ccc(C(F)(F)F)cc1	0.7	39	34	16	0.6	2
CCOc1cccc2cc(-c3cn4cc(C)ccc4n3)c(=O)oc12	1.5	4	-54	28	1	14
